Outcome and AC50 data for one compound are collected here from PubChem BioAssay (EPA / NIEHS).

The target of assay [1] is zebrafish Estrogen Receptor (ESR1), esr1 (gene 259252) (UniProt P57717). Briefly: ATG_zfER1_XSP1: Attagene TRANS-FACTORIAL Multi-Species (XSP1) HepG2 Assay for zebrafish Estrogen Receptor (ESR1) (AID 2283772). A digest of the protocol: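 Trans-activation readout: transfected zebrafish ER-Gal4 drives a UAS reporter in human HepG2 liver cells. After 24 h compound exposure (medium containing 3 nM 6-alpha-fluorotestosterone), induced reporter transcripts were quantified by RT-PCR with capillary electrophoresis, relative to DMSO.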

Assay [2] deals with zebrafish Estrogen Receptor (ESR2B), gene 317733. Briefly: ATG_zfER2b_XSP1: Attagene TRANS-FACTORIAL Multi-Species (XSP1) HepG2 Assay for zebrafish Estrogen Receptor (ESR2B) (AID 2283773). A digest of the protocol:
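Human hepatoma HepG2, transiently transfected with multi-reporter units; exogenous zebrafish ESR2B-Gal4 activity measured. Exposure 24 h alongside 3 nM 6-alpha-fluorotestosterone to partly stimulate AR.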

For assay [3], the system named is frog Estrogen Receptor (ESR2), gene 100174814. Nature of the assay: ATG_frER2_XSP1: Attagene TRANS-FACTORIAL Multi-Species (XSP1) HepG2 Assay for frog Estrogen Receptor (ESR2) (AID 2283774). A digest of the protocol: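 Multiplexed TRANS-format reporter assay in human hepatoma HepG2: chimeric nuclear receptor-Gal4 activity reported as mRNA induction at 24 h, detected by fluorescent RT-PCR products on capillary electrophoresis and fitted upward from DMSO baseline.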

The test system of assay [4] is frog Estrogen Receptor (ESR1), gene 398734. Briefly: ATG_frER1_XSP1: Attagene TRANS-FACTORIAL Multi-Species (XSP1) HepG2 Assay for frog Estrogen Receptor (ESR1) (AID 2283777). A digest of the protocol:
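After transient transfection and 24 h compound treatment, total RNA from HepG2 cells was reverse-transcribed, amplified, FAM-labeled and resolved by capillary electrophoresis. Signal increases were fitted against DMSO controls.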

Assay [5] concerns zebrafish Estrogen Receptor (ESR2A), gene 317734. Nature of the assay: ATG_zfER2a_XSP1: Attagene TRANS-FACTORIAL Multi-Species (XSP1) HepG2 Assay for zebrafish Estrogen Receptor (ESR2A) (AID 2283778). A digest of the protocol: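 Gain-of-signal reporter transcription readout from GAL4-UAS units in transiently transfected HepG2 cells, 24 h exposure, 3 nM 6-alpha-fluorotestosterone co-present. Detection by RT-PCR with capillary electrophoresis fluorescence.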

Assay [6] deals with chicken Estrogen Receptor (ESR1), ESR1 (gene 396099) (UniProt P06212). Nature of the assay: ATG_chERa_XSP1: Attagene TRANS-FACTORIAL Multi-Species (XSP1) HepG2 Assay for chicken Estrogen Receptor (ESR1) (AID 2283779). A digest of the protocol:
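Gain-of-signal reporter transcription, relative to DMSO, was scored in transiently transfected HepG2 cells after a 24 h dose. Fluorescence intensity of amplified, digested reporter cDNA fragments served as the endpoint.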

Assay [7] relates to turtle Estrogen Receptor (ESR1), gene 101933533. Briefly: ATG_trERa_XSP1: Attagene TRANS-FACTORIAL Multi-Species (XSP1) HepG2 Assay for turtle Estrogen Receptor (ESR1) (AID 2283781). A digest of the protocol:
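Cell-based chimeric NR-Gal4 transactivation; HepG2; 24 h dosing; mRNA reporter detected by RT-PCR and capillary electrophoresis fluorescence.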

The nature of assay [8]: ATG_M_19_XSP1: Attagene TRANS-FACTORIAL Multi-Species (XSP1) HepG2 Assay for M19 Transcription Factor (Internal Marker) (AID 2283798). A digest of the protocol:
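Readout is reporter mRNA induction quantified via RT-PCR, 6-FAM labeling, HpaI digestion and capillary electrophoresis, fitted in the positive direction versus DMSO baseline. Transfected HepG2 cells exposed 24 h, medium including 3 nM 6-alpha-fluorotestosterone.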

Assay [9] is described as follows: ATG_M_32_XSP1: Attagene TRANS-FACTORIAL Multi-Species (XSP1) HepG2 Assay for M32 Transcription Factor (Internal Marker) (AID 2283799). A digest of the protocol:
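Reporter transcripts from the M32 internal-control unit measured by RT-PCR, FAM labelling, HpaI digestion and capillary electrophoresis after 24 h compound exposure of transfected HepG2, 3 nM 6-alpha-fluorotestosterone included; DMSO baseline, positive-direction fit.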

Assay [10] deals with Peroxisome proliferator-activated receptor gamma (Homo sapiens) (UniProt P37231). Briefly: ATG_hPPARg_XSP1: Attagene TRANS-FACTORIAL Multi-Species (XSP1) HepG2 Assay for human Peroxisome Proliferator-activated Receptor gamma (PPARg) (AID 2283800). A digest of the protocol: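 Reporter mRNA induction, measured by RT-PCR with capillary electrophoresis 24 h after dosing, scored as gain over DMSO. Transfected HepG2 cells express exogenous NR-Gal4 chimeras driving GAL4-UAS reporters; medium includes 3 nM 6-alpha-fluorotestosterone.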

Assay [11] concerns zebrafish Peroxisome Proliferator-activated Receptor gamma (PPARg), gene 557037. Nature of the assay: ATG_zfPPARg_XSP1: Attagene TRANS-FACTORIAL Multi-Species (XSP1) HepG2 Assay for zebrafish Peroxisome Proliferator-activated Receptor gamma (PPARg) (AID 2283801). A digest of the protocol: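 Trans-activation readout of chimeric zebrafish PPARg–GAL4 in transiently transfected human HepG2 cells, 24 h chemical exposure (medium includes 3 nM 6-alpha-fluorotestosterone). Reporter transcripts measured by RT-PCR and capillary electrophoresis, fitted as gain over DMSO.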

The target of assay [12] is mouse Peroxisome Proliferator-activated Receptor gamma (PPARg), Pparg (gene 19016) (UniProt P37238). Nature of the assay: ATG_mPPARg_XSP1: Attagene TRANS-FACTORIAL Multi-Species (XSP1) HepG2 Assay for mouse Peroxisome Proliferator-activated Receptor gamma (PPARg) (AID 2283802). A digest of the protocol: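 Readout is reporter mRNA induction, measured by RT-PCR with 6-FAM labelling, HpaI digestion and capillary electrophoresis, 24 h post-dose relative to DMSO. Transient multi-reporter transfection of human HepG2 with mouse PPARg–GAL4 fusion; 3 nM 6-alpha-fluorotestosterone included.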

Assay [13] concerns the target frog Thyroid hormone Receptor alpha (TRa), thra-a (gene 397942) (UniProt P15204). Briefly: ATG_frTRa_XSP1: Attagene TRANS-FACTORIAL Multi-Species (XSP1) HepG2 Assay for frog Thyroid hormone Receptor alpha (TRa) (AID 2283804). A digest of the protocol: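 Reporter transcript induction, measured by RT-PCR with 6-FAM labelling and capillary electrophoresis, 24 hr after dosing transiently transfected HepG2 cells expressing a frog TRa-GAL4 fusion; medium contained 3 nM 6-alpha-fluorotestosterone; increase over DMSO scored.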

For assay [14], the target named is human Thyroid hormone Receptor alpha (TRa), THRA (gene 7067) (UniProt P10827). Briefly: ATG_hTRa_XSP1: Attagene TRANS-FACTORIAL Multi-Species (XSP1) HepG2 Assay for human Thyroid hormone Receptor alpha (TRa) (AID 2283805). A digest of the protocol:
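Reporter transcripts from the human TRa-Gal4 TRANS unit quantified by RT-PCR, fluorescent labeling and capillary electrophoresis after 24 hours of chemical exposure in transfected HepG2 cells; medium contains 3 nM 6-alpha-fluorotestosterone. Positive direction fit against DMSO.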

For assay [15], the system named is turtle Thyroid Hormone Receptor, alpha (TRa), gene 101949057. Nature of the assay: ATG_trTRa_XSP1: Attagene TRANS-FACTORIAL Multi-Species (XSP1) HepG2 Assay for turtle Thyroid Hormone Receptor, alpha (TRa) (AID 2283806). A digest of the protocol: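 After 24 h chemical exposure, reporter transcripts were measured by RT-PCR with fluorescent primer extension, HpaI digestion and capillary electrophoresis. Cells were transiently transfected HepG2 expressing exogenous NR-Gal4 chimeras; medium contained 3 nM 6-alpha-fluorotestosterone; fitted upward relative to DMSO.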

The target in assay [16] is zebrafish Thyroid Hormone Receptor alpha (TRa), thraa (gene 30670) (UniProt Q98867). Briefly: ATG_zfTRa_XSP1: Attagene TRANS-FACTORIAL Multi-Species (XSP1) HepG2 Assay for zebrafish Thyroid Hormone Receptor alpha (TRa) (AID 2283807). A digest of the protocol: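 Reporter transcripts driven by a chimeric zebrafish TRa–Gal4 protein were measured by RT-PCR with fluorescent labelling and capillary electrophoresis. These came from transiently transfected HepG2 cells after 24 h chemical exposure, with 3 nM 6-alpha-fluorotestosterone added; baseline was DMSO.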

Assay [17] deals with human Thyroid hormone Receptor beta (TRb), THRB (gene 7068) (UniProt P10828). Nature of the assay: ATG_hTRb_XSP1: Attagene TRANS-FACTORIAL Multi-Species (XSP1) HepG2 Assay for human Thyroid hormone Receptor beta (TRb) (AID 2283808). A digest of the protocol: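 Readout is reporter mRNA induction measured by RT-PCR, fluorescent labelling and capillary electrophoresis, fitted upward relative to DMSO. Transiently transfected human HepG2 cells expressing NR-Gal4 chimeras were dosed for 24 h, medium containing 3 nM 6-alpha-fluorotestosterone.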

Assay [18] has as its target zebrafish Thyroid Hormone Receptor beta (TRb), thrb (gene 30607) (UniProt Q9PVE4). Nature of the assay: ATG_zfTRb_XSP1: Attagene TRANS-FACTORIAL Multi-Species (XSP1) HepG2 Assay for zebrafish Thyroid Hormone Receptor beta (TRb) (AID 2283809). A digest of the protocol: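 HepG2 cells transiently transfected with multiplexed GAL4-UAS reporter units expressing chimeric zebrafish TRb–Gal4. Dosed 24 h with 3 nM 6-alpha-fluorotestosterone present; reporter mRNA measured by RT-PCR, HpaI digestion and capillary electrophoresis; gain of signal versus DMSO.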

Assay [19] can be described thus: ATG_XTT_Cytotoxicity_XSP1: Cytotoxicity Assessment in the Attagene TRANS-FACTORIAL Multi-Species (XSP1) HepG2 Assay (AID 2283810). A digest of the protocol:
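XTT viability readout taken at 24 hours post-dosing in HepG2 liver cells co-treated with 3 nM 6-alpha-fluorotestosterone. Signal loss relative to DMSO controls reflects cytotoxicity.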

Assay [20] in a line: ATG_M_06_XSP2: Attagene TRANS-FACTORIAL Multi-Species (XSP2) HepG2 Assay for M06 Transcription Factor (Internal Marker) (AID 2283811).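 Note: internal background marker reporter mRNA measured by RT-PCR and capillary electrophoresis; hits are increases in signal above the DMSO baseline.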 A digest of the protocol: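 Cells of the human liver line HepG2 carried transfected reporter transcription units and were treated for 24 h. Induced reporter transcripts were detected by fluorescence after RT-PCR and capillary electrophoresis, with activity fitted in the gain direction against DMSO.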

The term AC50 denotes the concentration giving half of the maximal activity seen.

SMILES strings stand for the structures. Records with an inconclusive call do not appear. Activity calls are given as the source filed them. Rule for the calls: active = hit-call score of the fitted dose curve at least 0.9, where 1 is the maximum; inconclusive = response in the unintended direction; inactive = score below 0.9.

Sequence of frog Thyroid hormone Receptor alpha (TRa), thra-a (gene 397942) (P15204 whole entry, looked up, the tested form may be a part): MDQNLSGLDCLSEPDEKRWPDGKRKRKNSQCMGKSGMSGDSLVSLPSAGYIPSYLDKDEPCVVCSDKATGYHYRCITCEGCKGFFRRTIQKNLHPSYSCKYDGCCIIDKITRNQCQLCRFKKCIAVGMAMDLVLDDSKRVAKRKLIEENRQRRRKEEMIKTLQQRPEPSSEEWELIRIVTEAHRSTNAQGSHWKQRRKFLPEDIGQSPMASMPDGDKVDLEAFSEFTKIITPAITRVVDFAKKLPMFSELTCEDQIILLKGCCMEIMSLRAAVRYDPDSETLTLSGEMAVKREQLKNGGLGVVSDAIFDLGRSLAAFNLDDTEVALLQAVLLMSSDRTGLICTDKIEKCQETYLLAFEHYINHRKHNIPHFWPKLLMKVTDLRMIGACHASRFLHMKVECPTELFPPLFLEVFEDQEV
Sequence of zebrafish Estrogen Receptor (ESR1), esr1 (gene 259252) (P57717 whole entry, looked up, the tested form may be a part): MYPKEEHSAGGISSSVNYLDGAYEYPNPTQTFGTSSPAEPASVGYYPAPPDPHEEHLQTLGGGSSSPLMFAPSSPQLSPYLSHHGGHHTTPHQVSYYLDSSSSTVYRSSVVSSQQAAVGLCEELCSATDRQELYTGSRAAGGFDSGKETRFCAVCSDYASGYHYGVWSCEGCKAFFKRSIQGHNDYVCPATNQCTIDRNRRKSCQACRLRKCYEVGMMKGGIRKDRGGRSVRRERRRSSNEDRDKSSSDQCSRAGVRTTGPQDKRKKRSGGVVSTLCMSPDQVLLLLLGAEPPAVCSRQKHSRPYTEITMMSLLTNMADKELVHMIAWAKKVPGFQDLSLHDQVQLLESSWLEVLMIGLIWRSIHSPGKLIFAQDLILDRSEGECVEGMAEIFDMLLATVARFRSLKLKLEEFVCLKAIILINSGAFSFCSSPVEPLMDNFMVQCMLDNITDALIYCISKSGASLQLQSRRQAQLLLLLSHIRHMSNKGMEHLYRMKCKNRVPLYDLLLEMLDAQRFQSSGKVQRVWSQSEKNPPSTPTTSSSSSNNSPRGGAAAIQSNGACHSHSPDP
Sequence of Peroxisome proliferator-activated receptor gamma (Homo sapiens) (P37231 whole entry, looked up, the tested form may be a part): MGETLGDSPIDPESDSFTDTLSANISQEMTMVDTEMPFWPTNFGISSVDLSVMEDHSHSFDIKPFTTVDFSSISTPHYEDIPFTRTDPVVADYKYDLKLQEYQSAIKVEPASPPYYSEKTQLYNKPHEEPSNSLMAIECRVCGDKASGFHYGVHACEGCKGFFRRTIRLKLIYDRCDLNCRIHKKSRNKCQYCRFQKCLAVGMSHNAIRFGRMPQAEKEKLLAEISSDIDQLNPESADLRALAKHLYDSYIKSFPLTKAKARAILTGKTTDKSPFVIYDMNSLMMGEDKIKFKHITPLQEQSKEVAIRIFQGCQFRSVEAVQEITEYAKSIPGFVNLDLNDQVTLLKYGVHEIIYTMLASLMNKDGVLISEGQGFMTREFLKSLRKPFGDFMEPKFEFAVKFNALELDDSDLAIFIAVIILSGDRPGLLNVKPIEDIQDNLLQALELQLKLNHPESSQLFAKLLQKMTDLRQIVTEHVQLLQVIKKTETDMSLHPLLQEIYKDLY
Sequence of human Thyroid hormone Receptor beta (TRb), THRB (gene 7068) (P10828 whole entry, looked up, the tested form may be a part): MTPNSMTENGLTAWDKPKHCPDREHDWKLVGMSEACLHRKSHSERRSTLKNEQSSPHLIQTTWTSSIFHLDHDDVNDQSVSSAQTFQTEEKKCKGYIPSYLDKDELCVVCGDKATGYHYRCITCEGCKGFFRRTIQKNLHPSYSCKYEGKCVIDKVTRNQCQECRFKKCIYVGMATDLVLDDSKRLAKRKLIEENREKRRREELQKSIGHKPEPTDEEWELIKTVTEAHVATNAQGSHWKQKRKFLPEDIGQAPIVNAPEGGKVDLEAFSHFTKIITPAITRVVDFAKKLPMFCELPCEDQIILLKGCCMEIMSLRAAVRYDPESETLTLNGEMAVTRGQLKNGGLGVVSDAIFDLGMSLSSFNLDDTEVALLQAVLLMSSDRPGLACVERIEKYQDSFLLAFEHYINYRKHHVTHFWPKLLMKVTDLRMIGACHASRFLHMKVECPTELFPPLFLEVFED
Sequence of zebrafish Thyroid Hormone Receptor beta (TRb), thrb (gene 30607) (Q9PVE4 whole entry, looked up, the tested form may be a part): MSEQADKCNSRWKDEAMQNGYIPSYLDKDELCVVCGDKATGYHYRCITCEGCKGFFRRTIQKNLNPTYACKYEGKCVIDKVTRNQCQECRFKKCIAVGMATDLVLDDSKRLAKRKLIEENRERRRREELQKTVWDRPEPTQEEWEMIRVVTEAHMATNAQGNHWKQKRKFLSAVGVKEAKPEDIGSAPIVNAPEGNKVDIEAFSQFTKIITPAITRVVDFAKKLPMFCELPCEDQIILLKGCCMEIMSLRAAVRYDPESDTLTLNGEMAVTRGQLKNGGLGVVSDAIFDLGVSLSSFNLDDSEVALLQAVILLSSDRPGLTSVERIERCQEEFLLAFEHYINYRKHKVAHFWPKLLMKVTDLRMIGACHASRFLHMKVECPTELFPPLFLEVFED
Sequence of mouse Peroxisome Proliferator-activated Receptor gamma (PPARg), Pparg (gene 19016) (P37238 whole entry, looked up, the tested form may be a part): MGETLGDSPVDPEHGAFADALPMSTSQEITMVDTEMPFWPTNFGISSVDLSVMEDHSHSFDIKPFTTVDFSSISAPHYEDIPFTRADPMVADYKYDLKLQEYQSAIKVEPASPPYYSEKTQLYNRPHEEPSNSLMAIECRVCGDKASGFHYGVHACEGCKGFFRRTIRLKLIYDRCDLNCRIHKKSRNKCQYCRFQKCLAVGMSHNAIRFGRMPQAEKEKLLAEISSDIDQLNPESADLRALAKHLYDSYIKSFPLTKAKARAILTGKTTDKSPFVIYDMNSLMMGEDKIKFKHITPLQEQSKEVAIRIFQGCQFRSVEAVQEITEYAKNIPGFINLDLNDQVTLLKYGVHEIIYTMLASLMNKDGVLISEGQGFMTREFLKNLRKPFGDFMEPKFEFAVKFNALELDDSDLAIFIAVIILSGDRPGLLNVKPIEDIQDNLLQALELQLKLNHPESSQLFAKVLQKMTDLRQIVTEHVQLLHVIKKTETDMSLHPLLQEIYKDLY
Sequence of chicken Estrogen Receptor (ESR1), ESR1 (gene 396099) (P06212 whole entry, looked up, the tested form may be a part): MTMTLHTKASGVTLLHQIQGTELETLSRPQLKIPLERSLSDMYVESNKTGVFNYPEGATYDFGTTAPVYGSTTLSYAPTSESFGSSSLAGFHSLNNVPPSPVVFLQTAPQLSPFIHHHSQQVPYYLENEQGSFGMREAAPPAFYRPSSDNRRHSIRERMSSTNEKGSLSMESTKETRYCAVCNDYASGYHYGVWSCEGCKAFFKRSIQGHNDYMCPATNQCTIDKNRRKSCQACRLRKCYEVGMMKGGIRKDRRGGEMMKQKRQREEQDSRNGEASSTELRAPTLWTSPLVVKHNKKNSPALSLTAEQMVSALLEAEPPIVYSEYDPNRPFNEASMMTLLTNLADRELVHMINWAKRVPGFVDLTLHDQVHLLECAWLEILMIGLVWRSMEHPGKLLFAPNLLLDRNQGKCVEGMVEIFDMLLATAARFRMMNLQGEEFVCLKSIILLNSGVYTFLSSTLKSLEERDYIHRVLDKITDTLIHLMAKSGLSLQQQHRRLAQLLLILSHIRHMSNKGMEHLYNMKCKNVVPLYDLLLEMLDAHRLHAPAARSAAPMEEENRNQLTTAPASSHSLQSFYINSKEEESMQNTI
Sequence of zebrafish Thyroid Hormone Receptor alpha (TRa), thraa (gene 30670) (Q98867 whole entry, looked up, the tested form may be a part): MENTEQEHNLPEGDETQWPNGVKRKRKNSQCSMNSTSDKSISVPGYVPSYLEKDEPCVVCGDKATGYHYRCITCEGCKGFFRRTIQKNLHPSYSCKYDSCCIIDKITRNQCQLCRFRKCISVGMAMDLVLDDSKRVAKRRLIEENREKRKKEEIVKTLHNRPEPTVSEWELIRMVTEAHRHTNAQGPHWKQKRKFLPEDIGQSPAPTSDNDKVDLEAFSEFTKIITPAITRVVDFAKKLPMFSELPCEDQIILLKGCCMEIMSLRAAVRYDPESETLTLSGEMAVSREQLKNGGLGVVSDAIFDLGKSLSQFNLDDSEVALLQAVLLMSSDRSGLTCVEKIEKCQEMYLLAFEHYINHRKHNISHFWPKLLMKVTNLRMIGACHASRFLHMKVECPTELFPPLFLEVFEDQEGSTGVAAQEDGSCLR
Sequence of human Thyroid hormone Receptor alpha (TRa), THRA (gene 7067) (P10827 whole entry, looked up, the tested form may be a part): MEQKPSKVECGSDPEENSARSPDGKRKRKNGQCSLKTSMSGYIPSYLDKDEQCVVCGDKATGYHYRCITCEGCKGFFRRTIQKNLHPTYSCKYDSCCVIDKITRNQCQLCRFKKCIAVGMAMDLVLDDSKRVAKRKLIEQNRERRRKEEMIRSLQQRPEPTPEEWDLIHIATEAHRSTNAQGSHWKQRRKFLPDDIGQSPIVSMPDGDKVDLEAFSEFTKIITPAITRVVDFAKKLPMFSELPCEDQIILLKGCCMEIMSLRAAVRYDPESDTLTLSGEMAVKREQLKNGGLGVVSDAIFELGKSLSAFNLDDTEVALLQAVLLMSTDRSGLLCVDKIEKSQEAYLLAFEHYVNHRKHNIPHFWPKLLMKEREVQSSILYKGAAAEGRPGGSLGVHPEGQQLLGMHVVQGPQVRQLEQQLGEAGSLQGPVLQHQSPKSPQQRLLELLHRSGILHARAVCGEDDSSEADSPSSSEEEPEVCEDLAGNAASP

Turning to `CC(C)(c1cc(Cl)c(O)c(Cl)c1)c1cc(Cl)c(O)c(Cl)c1`, the result in assay [1], in assay [4], in assay [8], in [9], in assay [11] and in assay [13] was inactive. The compound was called inactive in assay [14], in assay [15], in assay [17], in assay [18], in assay [19] and in assay [20]. In addition, the AC50 in assay [2] is 9.75 µM (active); in [3], 3.55 µM (active); in [5] it was 2.02 µM (active); in assay [6], 24.3 µM (active); in [7], 23.9 µM (active); in [10] it was 2.73 µM (active). Also, the AC50 was 2.92 µM (active) in [12] and 17.9 µM (active) in [16].
